In PubChem BioAssay one finds composite z-score data, which are given here for 28 compounds.

Each structure is given as a SMILES string.

The nature of this test: small-molecule microarray binders of probe aCHRDL2, primary screen, biochemical, biotinylated probe, 635/667 nm fluorescence (AID 1100). The conditions noted are these: higher = more signal.
For the compound `CC(C)C(O)C1C=CC2C(=O)N(C)C(=O)C2N1Nc1ccccc1` (stereo not drawn), the composite z-score came out at 0.598. `Cc1c(NC(=O)/C(C#N)=C/C=C/c2ccc(N(C)C)cc2)c(=O)n(-c2ccccc2)n1C` gave a composite z-score of 0.294.

Regarding `COc1cc(CO)cc(I)c1O[C@H]1C=C(C(=O)NCCO)C[C@@H](N(Cc2ccc(F)cc2)C(=O)C2CCCO2)[C@@H]1O` (stereo partly drawn), the composite z-score was -0.697. The figure for `O=C1C[C@@](C(=O)NCC(F)(F)F)(c2ccc([N+](=O)[O-])cc2)[C@@H](c2ccc(CO)cc2)N1C1CCCCC1` is 0.843; for `COC(=O)Cn1c(C(=O)N2CCCC2)cc2c1C[C@H]1CN(C(=O)c3ccccc3)[C@@](Cc3ccc(F)cc3)(C(=O)OC)[C@@H]21` it is -0.0982; for `O=C(CS)NCCCCCCNC(=O)[C@H]1C[C@H]2C(=O)N[C@@H](Cc3ccccc3)C(=O)N2[C@H]1c1cccc(OCCO)c1` it is 0.232. In the case of `COc1cc2c(cc1OC)CN(C(=O)[C@H]1[C@@H]3C(=O)O[C@@H](c4ccccc4)[C@@H](c4ccccc4)N3[C@@H](c3ccc(OCCO)cc3)[C@]13C(=O)Nc1ccc(C#CC4(O)CCCCCC4)cc13)CC2`, the composite z-score was determined as 0.623. For the compound `O=C1O[C@H](c2ccccc2)[C@H](c2ccccc2)N2[C@H]1[C@@H](C(=O)O)[C@]1(C(=O)Nc3ccccc31)[C@H]2c1ccc(O)cc1`, the composite z-score turned out to be 0.253. `CC(=O)N1Cc2ccccc2C[C@]2(N=C(c3ccc(OCCCO)cc3)O[C@@H]2c2ccccc2)C1=O` registered a composite z-score of 1.05. In the case of `Cc1ccc(S[C@]2(C(=O)O)CC(=O)N(Cc3ccccc3Cl)[C@@H]2c2ccc(CO)cc2)cc1`, the composite z-score was 0.938. On to `COc1c(C)cc(-c2cc3c(c(-c4ccccc4)n2)[Si](C(C)C)(C(C)C)OC3)cc1C`, for which the composite z-score was -0.676. Next, `O=C(CCCCCCC(=O)Nc1ccccc1)N/N=C/c1ccccc1`: -0.311; `CCOC(=O)C[C@H]1[C@H](OC(=O)Cc2ccc3c(c2)OCO3)[C@@H](NC(=O)C2CCCCC2)c2cc(OCCCO)ccc2N1C(=O)c1ccc2ccccc2n1`: -0.529; `O=C(NC1CC1)[C@@H]1c2ccccc2C(=O)N(Cc2ccccc2)[C@H]1c1ccc(CO)cc1`: 0.211. Next, `NC(N)=NCc1cn(CCc2c[nH]c3ccccc23)nn1`: -0.865.

As for `COCCCNC(=O)[C@@]1(Sc2ccc(C)cc2)CC(=O)N(Cc2cc(C(F)(F)F)cc(C(F)(F)F)c2)[C@@H]1c1ccc(CO)cc1`, the composite z-score was -0.0087. For `O=C1O[C@@H](c2ccccc2)[C@@H](c2ccccc2)N2[C@@H](c3ccc(O)cc3)[C@]3(C(=O)Nc4ccc(C#CC5=CCCCC5)cc43)[C@@H](C(=O)N3CCN(c4ncccn4)CC3)[C@H]12`, the composite z-score is -0.0675. Turning to `COCCOC(=O)N1C(=O)[C@@]2(c3cc(C#CC4=CCCCC4)ccc31)[C@H](c1ccccc1OCCO)N1[C@H](c3ccccc3)[C@H](c3ccccc3)OC(=O)[C@H]1[C@@H]2C(=O)N1CCc2cc(OC)c(OC)cc2C1`, the composite z-score is -0.834. Next, `CC[C@H]1C2=C3C(CC[C@H]4C(OCc5ccc(F)cc5C(F)(F)F)OC[C@](C)([C@@H]34)N(C(=O)OC(C)(C)C)C2)C2COC(=O)OCC21` (stereo partly drawn): 1.12; `CO[C@H]1O[C@H](CO)[C@@H](OC(=O)Nc2ccccc2-c2ccccc2)[C@H](OC(=O)Nc2ccc3c(c2)OCO3)[C@@H]1OC(=O)Nc1ccc2c(c1)OCO2`: 0.679; `COCCCNC(=O)[C@@]1(Sc2ccc(C)cc2)CC(=O)N(C2Cc3ccccc3C2)[C@@H]1c1ccc(CO)cc1I`: 0.947. The figure for `Cc1ccc(S[C@]2(C(=O)NCc3ccccc3)CC(=O)N(C(C)C)[C@@H]2c2ccc(CO)cc2I)cc1` is 1.16; for `CC(C)C(O)C1C=CC2C(=O)N(C)C(=O)C2N1N(c1ccccc1)c1ccccc1` (stereo not drawn) it is 0.972. As to `O=C1OCC=C[C@H]2OC34C=CCN(Cn5nnc6ccccc65)C(=O)[C@H]3N(CCCCCCO)C(=O)[C@@H]4[C@@H]12` (stereo partly drawn), the composite z-score was found to be 0.538. `COC(=O)[C@@]1(Cc2ccccc2)[C@H]2c3cc(C(=O)N4CCCC4)n(Cc4cc(F)cc5c4OCOC5)c3C[C@H]2CN1C(=O)c1ccccc1`: the composite z-score was 1.1. For the compound `O=C(O)[C@H](Cc1ccccc1)n1cc(-c2ccccn2)nn1`, the composite z-score was -0.323.

For the compound `CN(C)CCCNC(=O)[C@@]1(c2ccc([N+](=O)[O-])cc2)CC(=O)N(CC23CC4CC(CC(C4)C2)C3)[C@@H]1c1ccc(CO)cc1`, the composite z-score worked out at 0.811. `CCOC(=O)C[C@H]1[C@H](OC(=O)c2ccc(-c3ccccc3)cc2)[C@@H](NC(=O)c2ccc3ccccc3n2)c2cc(OCCCO)ccc2N1C(=O)c1ccccc1` had a composite z-score of 0.475.
